In publication PMC5540273 (PLoS ONE, 2017):

Columns and labels:
Conditions in all cases: concentration: 1 μM, replicates: in singlicate; n = 1
[1] = system: T1, PYK2
T1 construct: gene PTK2B

[2] = system: QSK
[3] = system: RAF1
[4] = system: RET
[5] = system: RIOK1
[6] = system: RIOK2
[7] = system: RIOK3
[8] = system: RIPK1
[9] = system: RIPK2
[10] = system: RIPK4
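Further: KINOMEscan kinase panel screen.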

Row | Structure (SMILES) | %Inh [1] [%] | %Inh [2] [%] | %Inh [3] [%] | %Inh [4] [%] | %Inh [5] [%] | %Inh [6] [%] | %Inh [7] [%] | %Inh [8] [%] | %Inh [9] [%] | %Inh [10] [%]
1 | O=c1cc(N2CCOCC2)nc2n(Cc3cccc(Cl)c3Cl)c(C3CC3)nn12 [GSK2358994] | 0 | 0 | 0 | 8 | 13 | 25 | 37 | 0 | 0 | 16
2 | O=C(NOCC1CC1)c1ccc(F)c(F)c1Nc1ccc(I)cc1Cl | 0 | 0 | 0 | 17 | 7 | 0 | 0 | 0 | 0 | 100
3 | COC(=O)Nc1nc2cc(Oc3ccc(NC(=O)Nc4cc(F)ccc4F)cc3)ccc2[nH]1.Cl [GW701424] | 0 | 0 | 89 | 95.1 | 0 | 0 | 0 | 0 | 38 | 8
4 | Cn1ccc2ncnc(Oc3ccc(NC(=O)Nc4ccncc4)c(Cl)c3)c21 | 0 | 0 | 12 | 1 | 0 | 0 | 23 | 0 | 0 | 0
5 | Cc1nnc(-c2ccc(C)c(-c3ccc(C(=O)Nc4ccc(NS(C)(=O)=O)cc4)cc3)c2)o1 [GW702865] | 0 | 0 | 2 | 45 | 22 | 0 | 27 | 36 | 14 | 0
6 | CCc1nc(-c2cccc(C)c2)c(-c2ccnc(NCc3ccccc3)c2)s1 | 9 | 0 | 24 | 4 | 10 | 0 | 22 | 0 | 26 | 0
7 | N#Cc1ccc(-c2cc(-c3c[nH]nc3-c3ccccn3)ccn2)cc1 [GW693028] | 0 | 12 | 1 | 12 | 0 | 0 | 0 | 0 | 49 | 5
8 | N#Cc1c(N2CCOCC2)sc(-c2ccn[nH]2)c1-c1ccc(Cl)cc1 | 0 | 0 | 11 | 0 | 0 | 0 | 0 | 6 | 0 | 35
9 | CCc1ccnc(/C=C/c2n[nH]c3cc(Sc4ccccc4C(=O)NC)ccc23)c1 | 0 | 0 | 0 | 83 | 0 | 0 | 0 | 0 | 43 | 0
10 | COc1cc2ncn(-c3cc(OCc4sccc4Cl)c(C(N)=O)s3)c2cc1OC [GSK448459] | 0 | 7 | 12 | 26 | 91.8 | 13 | 61 | 0 | 3 | 15
11 | NS(=O)(=O)c1cccc(-c2ccc3ncc(N4CCOCC4)nc3c2)c1 [GSK1535721] | 10 | 0 | 5 | 0 | 22 | 41 | 0 | 19 | 13 | 1
12 | Cn1cc(-c2ccc3c(c2)CCN3C(=O)Cc2ccccc2Cl)c2c(N)ncnc21 [GSK2608885] | 38 | 23 | 94.9 | 99.9 | 23 | 0 | 21 | 0 | 99.4 | 0
13 | Fc1ccc(-c2ncn(CCCN3CCOCC3)c2-c2ccccn2)cc1 [SB-211742] | 0 | 0 | 29 | 7 | 27 | 0 | 41 | 0 | 0 | 0
14 | O=C(NCCCN1CCOCC1)c1cccc(Nc2nccc(Nc3ccc(Oc4ccccc4)cc3)n2)c1 [GW663929] | 0 | 0 | 0 | 17 | 31 | 23 | 36 | 24 | 100 | 29
15 | Cc1c(Cn2c(C)nn3c(=O)cc(N4CCOC(C)C4)nc23)cccc1C(F)(F)F (centres unmarked) [GSK2344444] | 0 | 4 | 0 | 1 | 27 | 10 | 0 | 0 | 0 | 7
16 | Cc1cccc(Cn2ccn3c(=O)cc(N4CCOCC4)nc23)c1 [GSK2297542] | 12 | 11 | 7 | 13 | 26 | 29 | 10 | 26 | 11 | 7
17 | CN1c2ccc(CNc3ccc(F)cc3)cc2-c2c(cnn2C)S1(=O)=O | 0 | 20 | 0 | 0 | 18 | 0 | 14 | 0 | 2 | 5
